Screening results from PubChem BioAssay.
The list is not random: actives were taken first. Their share in the collection is about 11%.
FLuc inh – inhibitors of firefly (Photinus pyralis) luciferase. Potency, µM (series often up to 115 µM), hits mostly inhibitors. 76,000 tested, 2.5% active. purified P. pyralis luciferase, luminescence, biochemical. P08659; also: nearly all actives have a fitted effect of over 65% in size
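Luminescence read by CCD imager after adding enzyme (10nM final) to wells holding compound, titrated in qHTS. Substrates 10uM each D-luciferin and ATP; buffer 50mM Tris acetate pH 7.5, 10mM Mg acetate, Tween-20, BSA.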
HEK cytotox – cytotoxic compounds in HEK 293 cells. HEK 293 viability, ATP luminescence (CellTiter-Glo), 48-72 h. Potency, µM (series often up to 115 µM), for the others: at the highest dose activity change, negative = cytotoxicity, most hits filed as inhibitors. 94,000 tested, 6.6% active; also: nearly all actives have a fitted effect of over 60% in size
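HEK 293 cells at 250 cells/well were exposed to compounds by pintool transfer for 48 or 72 hr at 37 degree Celsius, 5% CO2. Viability was read as ATP-coupled luminescence with CellTiter-Glo after 10 min at room temperature.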
NPR1 antag – blocks ANP-stimulated signaling of human Npr1 receptor. Potency, µM (top dose mostly 46.3 µM), for inactives: at the top dose activity change, negative = inhibition, hits mostly inhibitors. 76,000 tested, 1.6% active. P16066. HEK293 hNpr1 GloSensor cGMP, ANP-stimulated luminescence. AID 1347048; calls by dose curve; also: nearly all actives have a fitted effect of over 60% in size
Target sequence (P16066 whole entry, looked up): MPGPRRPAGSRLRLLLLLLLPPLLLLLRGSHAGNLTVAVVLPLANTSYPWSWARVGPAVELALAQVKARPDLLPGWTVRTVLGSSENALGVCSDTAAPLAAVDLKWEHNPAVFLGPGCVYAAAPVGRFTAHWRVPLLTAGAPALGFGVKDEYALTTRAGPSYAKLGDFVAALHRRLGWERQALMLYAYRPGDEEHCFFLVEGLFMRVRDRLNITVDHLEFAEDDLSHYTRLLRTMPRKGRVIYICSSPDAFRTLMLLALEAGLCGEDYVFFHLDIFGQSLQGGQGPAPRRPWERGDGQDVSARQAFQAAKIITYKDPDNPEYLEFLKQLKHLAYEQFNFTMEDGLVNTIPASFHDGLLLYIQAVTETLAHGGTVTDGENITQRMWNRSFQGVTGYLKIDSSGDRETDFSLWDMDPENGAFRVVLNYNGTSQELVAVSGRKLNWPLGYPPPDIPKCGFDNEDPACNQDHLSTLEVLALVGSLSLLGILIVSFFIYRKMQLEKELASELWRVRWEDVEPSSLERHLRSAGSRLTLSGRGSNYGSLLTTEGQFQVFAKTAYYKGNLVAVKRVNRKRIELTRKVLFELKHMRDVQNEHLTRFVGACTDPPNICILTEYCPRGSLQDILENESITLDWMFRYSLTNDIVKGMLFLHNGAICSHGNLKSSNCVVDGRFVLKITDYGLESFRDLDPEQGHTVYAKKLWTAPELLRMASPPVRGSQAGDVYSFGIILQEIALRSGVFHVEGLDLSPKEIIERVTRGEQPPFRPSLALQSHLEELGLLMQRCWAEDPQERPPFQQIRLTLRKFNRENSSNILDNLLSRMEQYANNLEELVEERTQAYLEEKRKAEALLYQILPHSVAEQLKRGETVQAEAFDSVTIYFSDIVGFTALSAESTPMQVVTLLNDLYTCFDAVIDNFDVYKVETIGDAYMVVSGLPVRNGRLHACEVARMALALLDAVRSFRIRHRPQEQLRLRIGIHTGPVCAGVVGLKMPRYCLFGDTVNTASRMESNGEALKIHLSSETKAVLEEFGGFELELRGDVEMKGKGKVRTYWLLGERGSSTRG
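Compound pre-incubated 30 min at room temperature on GloSensor-loaded HEK293 cells stably carrying hNpr1 and the pGS-40F cGMP biosensor. Stimulation uses hNppA at 0.1 nM final; luminescence is taken at baseline and 20 min post-agonist.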
NIH3T3 tox – NIH 3T3 cell cytotoxicity; NIH 3T3 viability, CellTiter-Glo ATP luminescence, 48-72 h; Potency, µM (highest dose often 96.7 µM), for inactives: top-dose activity change, negative = cytotoxicity, usual class: inhibitors; 94,000 tested, 4.3% active; also: nearly all actives have a fitted effect of over 55% in size
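NIH 3T3 cells at 400 cells/well received 23 nL of compound by pintool and were incubated 48 or 72 h at 37 °C. Viability was read as ATP-coupled CellTiter-Glo luminescence.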
Active calls of the source: *; [ ] = another dose, or the depositor's remark. Unless noted, calls follow the shape of the dose curve; as a rule, active = well fitted curve in the direction sought with a large enough effect; inconclusive = small, poorly fitted or top-dose-only effect, or another doubt; inactive = no such curve, though single readings can be large; an effect the other way counts as inactive or inconclusive. % is scaled to controls: 0 for no effect and ±100 for the full control effect; potency is read from the fitted curve at half-maximal effect.

Screening Cn1nc(-c2cccs2)cc1[C@H]1CN2CC[C@H]1C[C@@H]2CNS(C)(=O)=O returned FLuc inh inactive, HEK cytotox -1.2%[172 µM], NPR1 antag 6.9%[70.6 µM] and NIH3T3 tox -15.8%[174 µM].
For COc1cc2c(cc1Oc1cccc(N(C)C)c1)NC(=O)C21CCN(c2ncccn2)CC1 the results were FLuc inh inactive, HEK cytotox inconclusive, NPR1 antag inconclusive and NIH3T3 tox inconclusive.
For Cn1nc(-c2ccc3ccccc3c2)cc1[C@H]1CN2CC[C@H]1C[C@@H]2CNC(=O)N1CCOCC1 the results were FLuc inh inactive, HEK cytotox inconclusive, NPR1 antag -0.4% and NIH3T3 tox inconclusive.
CN1CCN(C(=O)Cc2c[nH]c3ncc(-c4ccnn4C)cc23)CC1 was read as FLuc inh inactive, HEK cytotox -11.4%[172 µM], NPR1 antag 2.6%[70.6 µM] and NIH3T3 tox 100µM*.
COc1ncccc1-c1cnc2[nH]cc(CC(=O)N3CCN(C)CC3)c2c1 was read as FLuc inh inactive, HEK cytotox -24.6%[172 µM], NPR1 antag 3.4%[70.6 µM] and NIH3T3 tox inconclusive.
Screening O=C(Cc1c[nH]c2ncc(-c3cccnc3)cc12)N1CCN(Cc2ccccc2)CC1 returned FLuc inh inconclusive, HEK cytotox inconclusive, NPR1 antag 0.5%[70.6 µM] and NIH3T3 tox inconclusive.
For Cn1nc(-c2ccc3ccccc3c2)cc1[C@H]1CN2CC[C@H]1C[C@@H]2CNC(=O)COc1ccccc1 the results were FLuc inh inactive, HEK cytotox 25.1µM*, NPR1 antag 3.0% and NIH3T3 tox 28.2µM*.
COc1cc2c(cc1OC1CCCC1)NC(=O)C21CCN(c2nc(C)cc(C)n2)CC1 was read as FLuc inh inactive, HEK cytotox 89.1µM*, NPR1 antag -7.8%[70.6 µM] and NIH3T3 tox inconclusive.
For COc1cc2c(cc1Oc1ccccc1)NC(=O)C21CCN(C(=O)C(C)C)CC1 the results were FLuc inh inactive, HEK cytotox inconclusive, NPR1 antag 7.4%[70.6 µM] and NIH3T3 tox -18.2%[138 µM].
CCc1cnc(N2CCC3(CC2)C(=O)Nc2cc(OC4CCCC4)c(OC)cc23)nc1 was read as FLuc inh inactive, HEK cytotox 79.4µM*, NPR1 antag -0.8%[70.6 µM] and NIH3T3 tox inconclusive.
`O=C(O)c1cn(Cc2ccc(F)cc2)nn1` gave FLuc inh inactive, HEK cytotox 4.0%, NPR1 antag 8.6% and NIH3T3 tox 4.4%.
`CC[C@H]1CN2CC[C@H]1C[C@@H]2CNS(=O)(=O)c1cccc(C#N)c1` gave FLuc inh inactive, HEK cytotox 2.0%[172 µM], NPR1 antag 0.3%[70.6 µM] and NIH3T3 tox 0.5%[174 µM].
Screening N#Cc1cccc(NC(=O)NC[C@H]2C[C@@H]3CCN2C[C@@H]3CN2CCN(c3ccccc3)CC2)c1 returned FLuc inh inactive, HEK cytotox inconclusive, NPR1 antag -16.2% and NIH3T3 tox 22.4µM*.
For CC(=O)N1CCCC2(CC(c3cccnc3)=NO2)C1 (centres undefined) the results were HEK cytotox inactive and NIH3T3 tox 3.4%[138 µM].
`COc1cc2c(cc1Oc1ccccc1)NC(=O)C21CCN(CC2CC2)CC1` gave FLuc inh inactive, HEK cytotox inconclusive, NPR1 antag -1.9%[70.6 µM] and NIH3T3 tox 44.7µM*.
Screening COc1ccc(-c2cc([C@H]3CN4CC[C@H]3C[C@@H]4CNC(C)=O)n(C)n2)cc1 returned FLuc inh inactive, HEK cytotox -3.4%[172 µM], NPR1 antag 5.5%[70.6 µM] and NIH3T3 tox inconclusive.
For Cn1nc(-c2ccc3ccccc3c2)cc1[C@H]1CN2CC[C@H]1C[C@@H]2CNS(=O)(=O)c1ccccc1 the results were FLuc inh inconclusive, HEK cytotox 25.1µM*, NPR1 antag -24.3% and NIH3T3 tox inconclusive.
`COc1cc2c(cc1OC1CCCC1)NC(=O)C21CCN(c2ncccn2)CC1` gave FLuc inh inactive, HEK cytotox 100µM*, NPR1 antag 0.4%[70.6 µM] and NIH3T3 tox inconclusive.
`COc1ccc2c(c1)C1(CCN(S(=O)(=O)c3cccc(F)c3)C1)C(=O)N2C` (centres undefined) gave FLuc inh inactive, HEK cytotox 44.7µM*, NPR1 antag -8.8% and NIH3T3 tox -19.4%.
For O=C1NC2(CCN(Cc3cccnc3)C2)COc2ccccc21 (centres undefined) the results were FLuc inh inactive, HEK cytotox 79.4µM*, NPR1 antag 5.6%[70.6 µM] and NIH3T3 tox 35.5µM*.
Screening CCc1cnc(N2CCC3(CC2)C(=O)Nc2cc(Oc4ccccc4)c(OC)cc23)nc1 returned FLuc inh inactive, HEK cytotox 44.7µM*, NPR1 antag -16.1%[70.6 µM] and NIH3T3 tox 39.8µM*.
`C=C[C@H]1CN2CC[C@H]1C[C@@H]2CNCc1ccc(SC)cc1` gave FLuc inh inactive, HEK cytotox 89.1µM*, NPR1 antag -4.7%[70.6 µM] and NIH3T3 tox inconclusive.
O=S(=O)(c1cccnc1)N1[C@H]2CC[C@@H]1c1cnc(-c3ccc(F)cc3)nc1C2 was read as FLuc inh inactive, HEK cytotox inconclusive, NPR1 antag inconclusive and NIH3T3 tox inconclusive.
`COc1cc2c(cc1OC1CCCC1)NC(=O)C21CCN(c2ncc(F)cn2)CC1` gave FLuc inh inactive, HEK cytotox 89.1µM*, NPR1 antag -4.8%[70.6 µM] and NIH3T3 tox 89.1µM*.
COc1cc2c(cc1OC1CCCC1)NC(=O)C21CCN(c2cnccn2)CC1 was read as FLuc inh inactive, HEK cytotox 89.1µM*, NPR1 antag -16.2%[70.6 µM] and NIH3T3 tox inconclusive.
Screening COc1cc2c(cc1Oc1cccc(N(C)C)c1)NC(=O)C21CCN(CC2CC2)CC1 returned FLuc inh inactive, HEK cytotox inconclusive, NPR1 antag inconclusive and NIH3T3 tox 79.4µM*.
COc1cc2c(cc1OC1CCCC1)NC(=O)C21CCN(c2ncc(C(C)C)cn2)CC1 was read as FLuc inh inactive, HEK cytotox inconclusive, NPR1 antag -1.9%[70.6 µM] and NIH3T3 tox inconclusive.
`CC(=O)NC[C@H]1C[C@@H]2CCN1C[C@@H]2c1cc(-c2ccc3ccccc3c2)nn1C` gave FLuc inh inconclusive, HEK cytotox 56.2µM*, NPR1 antag 2.5%[70.6 µM] and NIH3T3 tox 31.6µM*.
For CN1CCN(C(=O)Cc2c[nH]c3ncc(-c4ccc(CO)cc4)cc23)CC1 the results were FLuc inh inactive, HEK cytotox inconclusive, NPR1 antag -0.1%[70.6 µM] and NIH3T3 tox 25.1µM*.
For c1cncc(C2=NOC3(CCCN(CC4CCCC4)C3)C2)c1 (centres undefined) the results were HEK cytotox 4.2% and NIH3T3 tox inactive.
Screening COc1ccc(OC)c(S(=O)(=O)NC[C@H]2C[C@@H]3CCN2C[C@@H]3c2cc(-c3ccc4ccccc4c3)nn2C)c1 returned FLuc inh inactive, HEK cytotox inconclusive, NPR1 antag 1.5% and NIH3T3 tox inconclusive.
`O=C(NC[C@H]1C[C@@H]2CCN1C[C@@H]2CN1CCN(c2ccc(F)cc2)CC1)Nc1cccc(F)c1` gave FLuc inh inactive, HEK cytotox 28.2µM*, NPR1 antag -19.0% and NIH3T3 tox 22.4µM*.
